Test results reported in PubChem BioAssay AID651956 (Broad Institute, 2012).
Entries with a potency or affinity are not part of this list. Results filed as inconclusive are left out. Active and inactive are the calls of the source.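 Rule for the calls: active = in every test run, a fitted half-maximal concentration for signal decrease at or below twice the highest tested concentration; inconclusive = runs disagree, flat 30 to 70% decrease, or poor fit; inactive = the rest.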

Assay: activation of miR-122 Renilla sensor silencing – cell-based, Huh7 psiCHECK-miR122, Renilla luciferase, cherry-picked, dose response (AID 651956);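 note: Renilla luciferase from a miR-122 sensor reporter so lower signal means miR-122 activation; 0% = median neutral control wells and -100% = median positive control wells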
Conditions: Huh7 psiCHECK-miR122 Renilla luciferase reporter, 48 h; series mostly up to 35 µM; activity change, negative = signal decrease: at the top concentration

SMILES | activity change, negative = signal decrease
COc1ccc(C(NC(C)=O)c2cc(Cl)c3cccnc3c2O)cc1 (stereo not drawn) | -26.7% (inactive)
O=C(CSc1nc2ccccc2s1)N1CCOCC1 | -20.8% (inactive)
CO[C@H]1CN(C)C(=O)c2cc(NC(C)=O)ccc2OC[C@@H](C)N(C(=O)c2ccccn2)C[C@H]1C | 111% (inactive)
O=c1c2cc(N3CCOCC3)ccc2[nH]c(=S)n1CCCN1CCCC1 | -9.61% (inactive)
COCCNC(=O)C[C@H]1CC[C@@H]2[C@@H](COc3ccc(NS(=O)(=O)c4ccc(Cl)cc4)cc3C(=O)N2C)O1 | -22.1% (inactive)
CCCNC(=O)Nc1ccc2c(c1)C(=O)N(C)[C@@H]1CC[C@@H](CC(=O)NCC3CCCCC3)O[C@@H]1CO2 | 128% (inactive)
CCCNC(=O)N1C[C@@H]2[C@H](c3ccccc31)[C@H](CO)N2C(=O)C1CCOCC1 | -8.33% (inactive)
CC(=O)N1[C@H](CN(C)S(=O)(=O)c2ccccc2)[C@H](c2ccccc2)[C@@H]1CO | -17.7% (inactive)
CNC(=O)C[C@H]1CC[C@@H]2[C@@H](COc3ccc(NC(=O)C(C)C)cc3C(=O)N2C)O1 | 101% (inactive)
COC(=O)C[C@H]1CC[C@@H]2[C@@H](COc3ccc(NC(=O)c4cscn4)cc3C(=O)N2C)O1 | -2.42% (inactive)
Cc1[nH]c(=O)c(C#N)cc1-c1ccccc1 | -28.5% (inactive)
C/C=C/c1ccc([C@@H]2[C@@H](CO)N(S(C)(=O)=O)[C@H]2CN(C)C(=O)CC)cc1 | -44.8% (inactive)
COc1cc2nc(C3CCC3)n(NC(=O)C3CCCC(OC)C3)c(=O)c2cc1OC (stereo not drawn) | 72.1% (inactive)
Cc1cc(C)c2c(c1)/C(=C/C(=O)c1ccc(Br)s1)C(=O)N2 | 120% (inactive)
O=C(Nc1nc(-c2cc3ccccc3o2)cs1)c1ccc(S(=O)(=O)N2CCCC2)cc1 | -43.6% (inactive)
COC(=O)C[C@@H]1CC[C@H]2[C@@H](COc3ccc(NC(=O)Nc4ccccc4C)cc3C(=O)N2C)O1 | 13.5% (inactive)
CCC(=O)N1[C@H](CN(C)C(C)=O)[C@H](c2ccc(-c3cccnc3)cc2)[C@@H]1CO | -27.9% (inactive)
CCNC(=O)C[C@@H]1CC[C@@H]2[C@@H](COc3ccc(NC(=O)c4ccccc4)cc3C(=O)N2C)O1 | 57.6% (inactive)
CC(=O)c1ccc(Nc2nc3ccc(C)cc3n3cnnc23)cc1 | -24.4% (inactive)

SMILES | activity change, negative = signal decrease
Cc1ccc(C(=O)n2nc(-c3ccccc3)nc2NCc2ccco2)cc1 | 64.8% (inactive)
C[C@H](O)C#Cc1ccc2c(c1)O[C@@H](CN(C)Cc1ccc(-c3ccccc3)cc1)[C@H](C)CN([C@H](C)CO)S2(=O)=O | 45.2% (inactive)
CC(=O)Nc1ccc2c(c1)C(=O)N(C)[C@@H]1CC[C@@H](CC(=O)NCc3ccc(Cl)cc3)O[C@H]1CO2 | -5.46% [at 30 µM] (inactive)
N#CC1=C(N)Oc2c(ccc3cccnc23)C1c1ccccc1 (stereo not drawn) | 13.3% (inactive)
CN(C)CCNc1nc2sc3c(c2c(=O)n1CCc1ccccc1)CCCCC3 | 70.4% (inactive)
COCCNC(=O)C[C@H]1CC[C@@H]2[C@H](COc3ccc(NC(=O)C4CCOCC4)cc3C(=O)N2C)O1 | -14.5% (inactive)
COc1ccc(-c2nc(NC(=O)CSc3nnc(C)s3)ns2)cc1 | 10.4% (inactive)
CCCNC(=O)N1[C@H](CO)[C@@H](c2ccccc2)[C@H]1CNC(=O)c1ccccc1 | -30.3% (inactive)
COc1ccc2[nH]c(=O)c(COC(=O)c3ccco3)cc2c1 | 71.3% (inactive)
O=C(Nc1ccccc1N1CCN(C(=O)c2ccc(Cl)cc2)CC1)c1cccnc1 | -13% (inactive)
CCCNC(=O)C[C@@H]1CC[C@@H]2[C@@H](COc3ccc(NC(=O)c4ccc(C(F)(F)F)cc4)cc3C(=O)N2C)O1 | -48.5% (inactive)
COc1ccc2c(c1)C(C)=CC(C)(C)N2C(=O)CNCc1ccc2c(c1)OCO2 | -43.5% (inactive)
COc1ccc(CNC(=O)NCCc2c[nH]c3ccccc23)cc1 | -1.23% (inactive)
COCC(=O)N(C[C@@H]1N[C@H](CO)[C@H]1c1ccc(-c2cccnc2)cc1)C(C)C | 80% (inactive)
C/C=C/c1ccc([C@H]2[C@@H](CO)N(C(=O)C3CC3)[C@H]2CN(C)C(=O)CC2CC2)cc1 | 0% (inactive)
Cc1c(CC(=O)NCCCC(=O)O)c(=O)oc2cc3occ(-c4ccccc4)c3cc12 | -37.3% (inactive)
CNc1nc(NCC2CCCCC2)c2sccc2n1 | -42% (inactive)
CCNC(=O)C[C@H]1CC[C@H]2[C@H](COc3ccc(NC(=O)Nc4cccc(OC)c4)cc3C(=O)N2C)O1 | -25.6% [at 30 µM] (inactive)
COc1ccc(C(C#N)Nc2ccc(C)cc2)cc1 (stereo not drawn) | -33.2% (inactive)
